Sampled rows, rich in hits. Any-hit rate of the full collection: about 7.5%.
SMN2 splice enh: qHTS Assay for Enhancers of SMN2 Splice Variant Expression | HEK293 SMN2-luciferase splicing reporter, luminescence, 30-36 h | Potency, µM (series often up to 46.1 µM), for the others: at the top dose activity change, positive = activation, usual class: activators | 210,000 tested, 2.8% active; further: % of control where 0% means no effect; nearly all actives have a fitted effect of over 55% in size
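HEK293 cells carry an SMN2 minigene-luciferase reporter in which exon 7 inclusion puts luciferase in frame. Cells were seeded at 2000 cells/well, attached for 10-12 hours, then exposed to compounds for 30-36 hours at 37C before ONE-Glo luminescence.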
FLuc modulator: qHTS profiling assay for firefly luciferase inhibitor/activator using purifed enzyme and Km concentrations of substrates (counterscreen for miR-21 project) | Luciferin 4-monooxygenase (Photinus pyralis), P08659 | purified FLuc, Km substrates, luminescence inhibition | Potency, µM (doses to about 57.5 µM), without a hit: at the top dose activity change, negative = inhibition, actives largely listed as inhibitors | 360,000 tested, 6.9% active;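 further: plate controls were vehicle for no effect and reference inhibitor for full effect; nearly all actives have a fitted effect of over 55% in size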
Target sequence (P08659 whole entry, looked up): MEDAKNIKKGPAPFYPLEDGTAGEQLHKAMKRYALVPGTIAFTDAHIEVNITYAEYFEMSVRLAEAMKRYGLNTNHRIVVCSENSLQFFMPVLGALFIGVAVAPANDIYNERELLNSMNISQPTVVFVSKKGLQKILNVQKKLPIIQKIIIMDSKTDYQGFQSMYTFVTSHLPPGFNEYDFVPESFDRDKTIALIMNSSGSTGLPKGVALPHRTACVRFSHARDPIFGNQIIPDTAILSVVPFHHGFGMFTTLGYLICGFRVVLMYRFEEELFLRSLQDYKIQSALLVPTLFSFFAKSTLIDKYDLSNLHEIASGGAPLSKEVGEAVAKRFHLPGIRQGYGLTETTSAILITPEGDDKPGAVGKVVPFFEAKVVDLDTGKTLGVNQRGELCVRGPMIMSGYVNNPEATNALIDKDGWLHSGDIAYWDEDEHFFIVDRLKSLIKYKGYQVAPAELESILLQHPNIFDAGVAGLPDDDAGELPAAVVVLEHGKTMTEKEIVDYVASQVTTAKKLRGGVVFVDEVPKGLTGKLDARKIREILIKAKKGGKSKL
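Biochemical qHTS of compounds, final roughly 60 µM downward over six points, against 10 nM purified firefly luciferase using Km concentrations of substrates (10 uM D-luciferin, 10 uM ATP) in Tris acetate pH 7.5 buffer; luminescence output.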
Rab9 promoter act: qHTS Assay for Rab9 Promoter Activators. Huh7 Rab9 promoter-luciferase reporter, luminescence, 24 h. Potency, µM (top dose mostly 9.22 µM), without a hit: top-dose activation, negative = inhibition, actives largely listed as activators. 320,000 tested, 2.8% active. AID 485297, 2010; further: % of control where 0% means no effect; nearly all actives have a fitted effect of over 60% in size
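Promoter activation is measured as luciferase luminescence in Huh7 cells stably transfected with a Rab9 promoter–luciferase construct, following 24 h compound exposure at 37 °C and 10 min reagent incubation at ambient temperature.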
NPC1 promoter act: qHTS Assay for NPC1 Promoter Activators; Huh7 NPC1 promoter luciferase reporter, 24 h; Potency, µM (titrated, usually from 9.22 µM), without a hit: top-dose activation, actives largely listed as activators; 320,000 tested, 2.4% active; AID 485313, 2010; further: % of control where 0% means no effect; nearly all actives have a fitted effect of over 60% in size
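NPC1 promoter–luciferase Huh7 cells; 24 h compound; luminescence.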
ELG1 genotoxic: qHTS screen for small molecules that induce genotoxicity in human embryonic kidney (HEK293T) cells expressing luciferase-tagged ELG1; HEK293T ELG1-luciferase reporter, luminescence, 16 h; Potency, µM (highest dose often 46 µM), for the others: at the highest dose activity change, positive = activation, actives largely listed as activators; 330,000 tested, 1.3% active; further: % of control where 0% means no effect; nearly all actives have a fitted effect of over 60% in size
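Cells (2,000/well) expressing the ELG1-luciferase fusion are dosed by pin tool and kept 16 hr at 37 °C, 5% CO2. Signal comes from ONE-Glo luciferase reagent after 30 min at room temperature.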
An asterisk follows results filed as active. The call rests on the fitted dose curve; in most records, active means well fitted curve in the direction sought with a large enough effect; inconclusive means small, poorly fitted or top-dose-only effect, or another doubt; inactive means no such curve, though single readings can be large; an effect the other way counts as inactive or inconclusive. Potency means the concentration at half of the fitted maximal effect.

For Cc1ccccc1C(=O)Nc1cccc(NC(=O)c2ccc(-c3ccc(Br)cc3)o2)c1 the results were SMN2 splice enh 24.4%, FLuc modulator 4.78µM*, Rab9 promoter act -1.1%, NPC1 promoter act -2.8% and ELG1 genotoxic -0.4%.
Screening Cc1cnc([N+](=O)[O-])n1CCOC(=O)NC(=O)c1ccc(C(F)(F)F)cc1 returned SMN2 splice enh 6.7%, FLuc modulator -0.3%, Rab9 promoter act -1.2%, NPC1 promoter act -1.2% and ELG1 genotoxic 1.7%.
Cc1ccc(/C(N)=N/OC(=O)/C=C/c2ccccc2)cc1 was read as SMN2 splice enh -5.6%, FLuc modulator 23.9µM*, Rab9 promoter act 11.9%, NPC1 promoter act -0.3% and ELG1 genotoxic 12.8%.
`COC(=O)c1ccc(NC(c2ccc(Cl)cc2)P(=O)(OC)OC)cc1` (stereo not given) gave SMN2 splice enh -4.7%, FLuc modulator 26.9µM*, Rab9 promoter act -1.4%, NPC1 promoter act -2.0% and ELG1 genotoxic 3.7%.
For CCCCNC(=O)C1CC(c2ccc(C(F)(F)F)cc2)=NO1 (stereo not given) the results were FLuc modulator 3.3%, Rab9 promoter act -8.9%, NPC1 promoter act -5.0% and ELG1 genotoxic 3.0%.
Screening Cc1ccc(NC(=O)c2ccc([N+](=O)[O-])o2)cc1C returned SMN2 splice enh -7.9%, FLuc modulator 21.3µM*, Rab9 promoter act inconclusive, NPC1 promoter act -1.9% and ELG1 genotoxic 18.4%.
For COc1ccc(/C=N/Nc2nc(C)cc(-c3ccccc3)n2)cc1OC the results were FLuc modulator 13.5µM*, Rab9 promoter act 1.0%, NPC1 promoter act -1.7% and ELG1 genotoxic -12.6%.
Screening Cc1ccc(N=Nc2c(N)[nH]n3c(=O)cc(C)nc23)cc1 returned SMN2 splice enh 19.1%, FLuc modulator 16.9µM*, Rab9 promoter act -0.5%, NPC1 promoter act 2.3% and ELG1 genotoxic -5.9%.
For C/C(N)=C(/C#N)C(=O)CSc1nnc(Nc2ccccc2)s1 the results were SMN2 splice enh 11.2µM*, FLuc modulator 21.3µM*, Rab9 promoter act 2µM*, NPC1 promoter act inconclusive and ELG1 genotoxic inconclusive.
COc1ccccc1NC(=O)Nc1cccc(C(=O)O)c1 was read as SMN2 splice enh -13.6%, FLuc modulator 12µM*, Rab9 promoter act inconclusive, NPC1 promoter act inconclusive and ELG1 genotoxic 0.6%.
Cc1ccc(NC(=O)c2cc(-c3cccs3)on2)cc1C was read as SMN2 splice enh 18.5%, FLuc modulator inconclusive, Rab9 promoter act 0.4%, NPC1 promoter act -0.4% and ELG1 genotoxic inconclusive.
`COc1cc(SC)ccc1C(=O)Nc1ccc2c(c1)OCO2` gave SMN2 splice enh 11.2µM*, FLuc modulator 1.35µM*, Rab9 promoter act 1.58µM*, NPC1 promoter act 0.891µM* and ELG1 genotoxic 2.59µM*.
For O=C(N/N=C/c1ccc2cccc(OCc3ccccc3)c2n1)c1ccc(Br)cc1 the results were SMN2 splice enh -12.0%, FLuc modulator 2.69µM*, Rab9 promoter act -7.2%, NPC1 promoter act -2.0% and ELG1 genotoxic 0.4%.
`CCC(=O)c1ccc2c(c1)OCCO2` gave FLuc modulator -18.3%, Rab9 promoter act -2.1%, NPC1 promoter act -1.5% and ELG1 genotoxic 6.0%.
Screening COc1ccc(CCNC(=O)C(=O)Nc2ccccc2F)cc1 returned SMN2 splice enh 1.1% and FLuc modulator -0.4%.
Cc1ccc(OC(=O)COc2ccccc2)c(-n2nc3ccccc3n2)c1 was read as SMN2 splice enh 20.2%, FLuc modulator 8.49µM*, Rab9 promoter act 2µM*, NPC1 promoter act 3.55µM* and ELG1 genotoxic 7.31µM*.
For COc1ccccc1C1Nc2c(sc3nc(C)cc(C)c23)C(=O)N1c1ccccc1 (stereo not given) the results were SMN2 splice enh 12.6µM* and FLuc modulator inconclusive.
`Cc1ccc2c(COC(=O)CNC(=O)c3ccccc3)cc(=O)oc2c1` gave SMN2 splice enh 15.9%, FLuc modulator 19µM*, Rab9 promoter act -8.3%, NPC1 promoter act -3.0% and ELG1 genotoxic 12.1%.
For O=C1C(C=Nc2ccccc2O)=C(O)c2ccccc21 the results were SMN2 splice enh 35.5µM*, FLuc modulator inconclusive, Rab9 promoter act inconclusive, NPC1 promoter act inconclusive and ELG1 genotoxic 16.9%.
`COc1ccc(Br)cc1S(=O)(=O)N1CCCc2ccccc21` gave FLuc modulator 3.3%, Rab9 promoter act 2.3%, NPC1 promoter act -3.9% and ELG1 genotoxic -6.3%.
`CCN(CC)C(=O)COc1ccc2c3c(c(=O)oc2c1C)CCCC3` gave FLuc modulator -2.1%, Rab9 promoter act -3.5%, NPC1 promoter act 0.2% and ELG1 genotoxic 0.4%.
`CCN1CCN(C(=O)c2c(-c3c(Cl)cccc3Cl)noc2C)CC1` gave FLuc modulator -1.5%, Rab9 promoter act -3.0%, NPC1 promoter act 2.1% and ELG1 genotoxic -3.5%.
Screening O=C(N=Nc1c(O)[nH]c2ccccc12)c1cccc(S(=O)(=O)Nc2ccccc2Cl)c1 returned SMN2 splice enh 0.8%, FLuc modulator 21.3µM*, Rab9 promoter act -1.9%, NPC1 promoter act 0.6% and ELG1 genotoxic -3.3%.
Screening O=C(O)/C=C\c1cccc(-n2cnnn2)c1 returned SMN2 splice enh 7.6%, FLuc modulator 1.8%, Rab9 promoter act -5.3%, NPC1 promoter act -3.1% and ELG1 genotoxic 2.3%.
`Oc1oc(-c2ccccc2)nc1C=NCc1ccccc1` gave SMN2 splice enh 9.3%, FLuc modulator 16.9µM*, Rab9 promoter act 25.5%, NPC1 promoter act inconclusive and ELG1 genotoxic 20.6µM*.
For O=C(O)c1cc2c(s1)-c1ccccc1OC2 the results were SMN2 splice enh 9.9%, FLuc modulator -14.8%, Rab9 promoter act -1.3%, NPC1 promoter act 0.3% and ELG1 genotoxic 0.1%.
CCOc1ccc(NC(=O)c2ccc(NS(=O)(=O)c3cccs3)cc2)cc1 was read as FLuc modulator 12µM*, Rab9 promoter act -2.5%, NPC1 promoter act -6.1% and ELG1 genotoxic -1.0%.
`CC(C)CNC(=O)Cn1nc(C(F)(F)F)c2c1CCCC2` gave FLuc modulator -3.1%, Rab9 promoter act -12.7%, NPC1 promoter act -3.8% and ELG1 genotoxic -0.6%.
For COc1cccc(C(=O)N(CN2CCCC2=O)c2cccc(Cl)c2)c1OC the results were SMN2 splice enh -7.0%, FLuc modulator 3.7%, Rab9 promoter act 1.2%, NPC1 promoter act 0.5% and ELG1 genotoxic -2.8%.
Screening O=[N+]([O-])c1ccc(-c2nc3ccc([N+](=O)[O-])cc3[nH]2)cc1 returned FLuc modulator 2.69µM*, Rab9 promoter act inconclusive, NPC1 promoter act 1.58µM* and ELG1 genotoxic 0.2%.
`FC(F)Oc1ccc(/C=N/N2CCCCC2)c(OC(F)F)c1` gave SMN2 splice enh 9.2%, FLuc modulator -14.5%, Rab9 promoter act -0.2%, NPC1 promoter act -2.0% and ELG1 genotoxic 2.6%.
Screening Cc1ccc(NC(=O)CNC(=O)COc2ccccc2)nc1 returned FLuc modulator 3.7%, Rab9 promoter act 2.5%, NPC1 promoter act -1.8% and ELG1 genotoxic 0.6%.
